# High-throughput results deposited in PubChem by Center for Chemical Genomics, University of Michigan.
# Dicer inh: inhibitors of human Dicer processing of pre-microRNA; Q9UPY3; cat-ELCCA pre-miR-21 Dicer processing, chemiluminescence; stronger effect = higher value; z-score at 25 µM; actives 6% (n = 47,000); AID 1347074; in the data active means z-score above about 3, passing the limit was not always enough;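 further: plate controls were vehicle for no effect and no enzyme for full effect; higher signal means more uncleaved substrate so more Dicer inhibition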
# Starred values were filed as active, the others as inactive. This is one part of a sample in which hits are shown more often than they occur.
SMILES,Dicer inh
CCCOC(=O)C1=C(C)NC2=C(C(=O)CC(C)(C)C2)C1c1cccnc1 (configuration not stated),0.87
Cc1ccnc(NS(=O)(=O)c2ccccc2)c1,1.5
Clc1ccc(CSc2nsc(SCc3ccc(Cl)cc3)n2)cc1,0
Brc1cc(-c2ccccn2)sc1Sc1ccccc1,0.68
CN1CCN(c2nc3c(=O)[nH]c(N)nc3n2[C@H]2O[C@@H](CO)[C@H](O)[C@@H]2O)CC1,-1.4
Cc1n[nH]c(=S)n1/N=C\c1ccco1,1.9
CCCc1cc(=O)[nH]c(SCC(=O)Nc2ccc(F)c(Cl)c2)n1,3.1*
Cc1c(-c2ccnn2S(=O)(=O)c2ccccc2F)sc2ccccc12,0.3
O=C(O)c1cc2ccccc2c(-c2c(O)c(C(=O)O)cc3ccccc23)c1O,4.1*
O=C(O)c1ccc(-c2nc3ccc(-c4ccc5nc(-c6ccc(C(=O)O)cc6)[nH]c5c4)cc3[nH]2)cc1,-0.23
CC1=CC(C)(C)N(C(=O)Nc2ccccc2)c2c(C)cc(C)cc21,1.5
O=C(CCC(=O)OCC(=O)c1cccs1)Nc1cccc2cccnc12,4.3*
CC(=O)c1c(C)nc(-c2ccc(C(F)(F)F)cc2)nc1SCc1ccccc1,-0.78
CC1CN(S(=O)(=O)c2cc(Cl)c(Oc3ccc([N+](=O)[O-])cc3Cl)c(Cl)c2)CC(C)O1 (configuration not stated),-0.65
COc1ccc(C2c3c(oc4ccccc4c3=O)C(=O)N2c2ccccn2)cc1OC (configuration not stated),1.8
O=C(O)COc1ccc(CO)cc1Cl,-0.74
O=S(=O)(c1ccc(NC(=S)NC2CCCCC2)cc1)N1CCCCC1,0.42
CC(=O)NNc1ncnc2cc(-c3ccc(C(C)(C)C)cc3)sc12,-0.05
CC1CCC(C(C)C)C(OC(=O)Cn2c[n+](C)c3ccccc32)C1 (configuration not stated),-0.93
O=c1nc(/C=C/c2ccc(-c3cccc(F)c3)o2)cc(C(F)(F)F)[nH]1,3.1*
COC(=O)c1sc(N2C(=O)c3oc4ccc(C)cc4c(=O)c3C2c2ccc(O)cc2)nc1C (configuration not stated),0.05
O=C(COc1ccc(Cl)cc1)NC1CCS(=O)(=O)C1 (configuration not stated),-0.74
O=C(O)CCCC(=O)Nc1nc2nccc(-c3ccccc3)n2n1,-0.66
Cc1cc(=O)[nH]c(NC(=O)C(C)(C)C)n1,0.06
CCOC(=O)c1sc(SC)c2c1CCC=C2,-1.4
SMILES,Dicer inh
N#Cc1cnn(-c2ccccc2)c1-n1cccc1,-0.14
CCN(CC)CCNc1ncnc2c1sc1nc(CC(C)C)c3c(c12)CC(C)(C)OC3,0.09
Cc1nc(C)c(-c2csc(Nc3cccc(O)c3)n2)s1,-1.1
O=C(NCc1ccc(S(=O)(=O)Nc2ccc3c(c2)OCCO3)s1)c1ccc(Cl)cc1,0.24
CC(C)(C)NC(=S)N/N=C/c1c(Cl)cccc1Cl,-2
COCCOC(=O)C1=C(C)NC2=C(C(=O)CCC2)C1c1ccccc1OC(C)C (configuration not stated),-0.24
C#CCC1(c2ccccc2)C(=O)c2ccccc2C1=O,0.75
CSc1nn(-c2ccccc2)cc1/C(N)=N/OC(=O)Nc1ccccc1,3.7
CCOC(=O)c1c(NC(=O)CCC(=O)O)sc2c1CCCCC2,-0.71
COC(=O)c1ccc(COCOCc2ccc(C(=O)OC)o2)o1,0.87
COC(=O)C1=C(C)Nc2c(c(=O)n(C)c(=O)n2C)C1c1ccc(Br)cc1 (configuration not stated),3.4*
Cc1nnc(-c2ccc(C(F)(F)F)cn2)nc1C,-0.69
Cc1csc(-c2cn(C(C)C)c(=O)n(Cc3ccccc3)c2=O)n1,-0.87
CSCCC1Oc2ccccc2C2CC(c3cc(C)ccc3O)=NN12 (configuration not stated),0.58
N/C(=N\S(=O)(=O)c1cc(Cl)sc1Cl)c1ccc(Cl)cc1,1.4
CN(C)c1ccc(C2N[C@@H](C(=O)O)C(C)(C)S2)cc1 (some centres not stated),0.59
O=c1cc(-c2ccccc2)[nH]c2ccccc12,4*
NC(=O)NC(=O)Nc1ccccc1Cl,6*
COc1cc(C2c3c(oc4cc(C)c(C)cc4c3=O)C(=O)N2CCCN(C)C)ccc1O (configuration not stated),0.06
Oc1ccc(Cl)cc1Sc1cc(Cl)ccc1O,3.2*
O=C(CSc1nnc(-c2ccccc2)o1)OCc1ccccc1,3.4*
N#Cc1c(N2C(=O)CCC2=O)sc2c1CCCC2,-1.5
O=C(O)c1cccc2cccc(-c3cccc4cccc(C(=O)O)c34)c12,-1.6
CC(C)OC(=O)CSc1nc2ccccc2[nH]1,-0.48
Cc1ccc(Cn2c(NCc3ccco3)nc3c2c(=O)n(C)c(=O)n3C)cc1,0.5
SMILES,Dicer inh
Cc1ccc2c(Cl)c(C(=O)Nc3nc(C)c(C)s3)sc2c1,3.6*
c1ccc(-c2nsc(N3CCCC3)n2)cc1,3*
O=C(Oc1c(-c2ccccc2)c(=O)n2c3c(cccc13)CC2)c1ccccc1,-2
COc1ccccc1CNc1ncc(-c2cccc(Br)c2)n1C,-0.18
CS(=O)(=O)Nc1ccc2c(c1)OCCO2,-0.44
COc1ccc(NC(=S)NCCCC2C=NNC2=O)cc1 (configuration not stated),0.41
Cn1ccnc1SCC(=O)c1ccc(F)c(F)c1,0.37
CCOC(=O)Cn1cc(C#N)c(=O)[nH]c1=O,-0.59
Cc1cc2c3c(c1)c(O)cc(=O)n3CCC2,-1.8
O=C1CSC(=Nc2cccc(Cl)c2Cl)N1Cc1ccco1,0.25
Cc1cc(C(=O)N/N=C/c2coc3ccccc3c2=O)ccc1[N+](=O)[O-],-1
Cc1c(OCc2ccc(Cl)c(Cl)c2)ccc(C(=O)/C=C/N(C)C)c1O,-0.52
COc1ccc(Cl)cc1NC(C)=O,0.03
CCCCSC1=C(C#N)C(=O)NC(c2ccc(OC)cc2OC)S1 (configuration not stated),1.3
CN(C)c1ccc(/C=C/c2nc(-c3ccccc3O)n[nH]2)cc1,3
Cc1ccc2oc(=O)n(Cc3ccc(F)cc3)c2c1,0.33
CC(C)(C)NNC(=S)Nc1cccc(C(F)(F)F)c1,2.4
CCOC(=O)C1=C(C)NC2=C(C(=O)CC(c3ccc(Cl)cc3)C2)C1c1ccc(OCC)cc1 (configuration not stated),3.4*
Cc1[nH]nc(-c2ccc(O)cc2O)c1Oc1ccccc1,-1.1
CCOC(=O)c1c(C)n(C)c2ccc(OCC(O)CNC3CCCCC3C)cc12 (configuration not stated),0.72
CCOC(=O)C1=C(C)NC2=C(C(=O)CC(c3cccs3)C2)C1c1ccsc1 (configuration not stated),1.1
Cc1onc(-c2ccccc2)c1C(=O)NNC(=O)c1ccc(-n2c(C)ccc2C)cc1,3.1*
O=C1Nc2ccccc2/C1=C/c1ccc2nsnc2c1,-0.73
O=C(c1ccncc1)N1CCN(Cc2ccc3c(c2)OCO3)CC1,0.43
O=C(Nc1ccc(Cl)cc1Cl)Nc1cnn(-c2ccc(Cl)cc2)c1C(F)(F)F,0.19
COc1ccc(C2=Nn3c(COc4cc(C)ccc4Cl)nnc3SC2)cc1,-1.7
COc1ccccc1NC(=O)CSc1cc(C(F)(F)F)cc(C(F)(F)F)c1,23
COC(=O)c1sc(-c2ccc(Cl)cc2)cc1NC(=O)Nc1cccs1,3.4*
COCCCNc1nc2c(c(=O)n(C)c(=O)n2C)n1Cc1ccc(Br)cc1,1.4
